# Experimental data from PubChem BioAssay (NCI).
# About 83,000 compounds went through this panel and 20% of them were active in at least one assay; those are over-represented in the sample as a whole.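 Assay: single dose, 48 h. Readout: percent growth (0 = no net growth; negative = cell death). Active: <10.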 Unmarked numbers belong to inactive results. Calls of active or inactive are those of the source.
# What was measured:
# Assay in all cases: NCI-60 one-dose screen, 48 h (100 = growth as untreated, 0 = no growth, -100 = all killed)
# Conditions in all cases: 10 µM unless noted
# [1] = tested on: NCI-H23 lung
# [2] = tested on: NCI-H226 lung
# [3] = tested on: HOP-62 NSCLC
# [4] = tested on: NCI-H460 lung
# [5] = tested on: HOP-92 NSCLC
# [6] = tested on: NCI-H522 lung
# [7] = tested on: A549/ATCC NSCLC
# [8] = tested on: 786-0 renal
# [9] = tested on: COLO 205 colon
# [10] = tested on: DU-145 prostate
# [11] = tested on: K-562 leukemia
# [12] = tested on: MALME-3M melanoma
# [13] = tested on: MDA-MB-231 breast
# [14] = tested on: RXF 393 renal
# [15] = tested on: SF-268 CNS
# [16] = tested on: SF-295 CNS
# [17] = tested on: SF-539 CNS
# [18] = tested on: UACC-257 melanoma
# [19] = tested on: M14 melanoma
# [20] = tested on: NCI-H322M lung
SMILES,growth [1],growth [2],growth [3],growth [4],growth [5],growth [6],growth [7],growth [8],growth [9],growth [10],growth [11],growth [12],growth [13],growth [14],growth [15],growth [16],growth [17],growth [18],growth [19],growth [20]
CC(=O)Nc1ccc(-c2nc3cc(-c4ccc(O)cc4)ccc3n2C)cc1,59.2%,90.1%,83.8%,33.8%,36.4%,1.22% (active),69.7%,50.3%,71.3%,54.9%,15.5%,68.4%,53.4%,66.7%,68.1%,47.1%,49.2%,80.8%,63.9%,
COc1ccc(-c2nnc3ccc(N/N=C/c4ccc(C)cc4)nn23)cc1,50.7%,54.6%,70.4%,51.2%,,91%,33.4%,56.9%,79.9%,39.1%,,91.3%,65.4%,62.2%,59.1%,56.9%,61.3%,106%,83.5%,
COc1ccc2c(c1)c(-c1cc(N)n3nc(-c4cn(C)c5ccccc45)cc3n1)cn2C,,-44% (active),-59.6% (active),-44.5% (active),-75.2% (active),-64.4% (active),-44.6% (active),-88.3% (active),-83% (active),-58% (active),2.2% (active),-76.5% (active),-53.8% (active),-82.2% (active),-56.5% (active),-73.3% (active),-87.6% (active),-67.8% (active),-83% (active),-42.2% (active)
COc1cc2c(c(OC)c1OC)C(=O)CC(c1cccc(NC(=O)c3cc(NC(=O)[C@H](C)N)ccc3Cl)c1)O2 (stereo partly specified),,48.9%,79.1%,51.4%,17.9%,1.34% (active),56%,45%,74.5%,36%,9.72% (active),45.5%,52.5%,32.1%,50.5%,110%,44.3%,62.9%,,81.2%
COc1cc2nc(SCc3ccccc3)n(-c3ccc(Cl)cc3)c(=O)c2cc1OC,,-27.3% (active),-69.2% (active),-47.6% (active),-30.2% (active),-0.701% (active),-50.6% (active),-57.2% (active),3.25% (active),-10% (active),2.35% (active),-40.8% (active),-6.51% (active),-38.8% (active),-12.9% (active),-59.9% (active),-83.6% (active),38.3%,20.1%,3.77% (active)
C#CCOc1cc(N(CC)CC)ccc1C(C(=O)NC(C)(C)C)N(C(=O)C1CCc2cc(F)ccc2O1)c1ccccc1Br (stereo unspecified),,63.8%,73.3%,52.3%,56.4%,47.6%,54.2%,59.4%,46.9%,74%,31.3%,77.4%,63%,81.6%,62.1%,62.8%,72.5%,60%,,86.3%
Cc1ccc(-c2nc(C#N)c(S(=O)(=O)N3CCN(S(=O)(=O)c4ccccc4)CC3)o2)cc1,,69.2%,87.7%,32.6%,-20.4% (active),-87.8% (active),57.9%,-87.1% (active),-62.1% (active),28.8%,-28.1% (active),-77.4% (active),31.4%,-89.2% (active),56.5%,149%,-43.4% (active),44.7%,-21.3% (active),77.9%
Cc1ccc(C(=O)C(c2c[nH]c3ccccc23)c2c[nH]c3ccccc23)cc1,,38.9%,89.9%,-6.44% (active),89.9%,-1.59% (active),49%,32%,-45.7% (active),4.62% (active),5.78% (active),72.6%,24.2%,34%,51.5%,81.9%,70.4%,76.6%,33.9%,81.8%
N/C(=N\c1nc2ccccc2s1)NC(=O)Nc1ccc(Cl)cc1Cl,-83.4% (active),-40.2% (active),-77% (active),-95.9% (active),,,-85.4% (active),-78.6% (active),-87.7% (active),-74.2% (active),9.51% (active),-75.2% (active),-83.4% (active),-84% (active),-2.76% (active),-98.5% (active),-78.2% (active),18.8%,-53.6% (active),
O=[N+]([O-])c1ccc(/C=C/c2nc3ccccc3n3c(=S)[nH]nc23)cc1,,65.3%,80.2%,78%,68.2%,63.6%,77%,102%,104%,88%,70.5%,101%,85.9%,78.7%,80.1%,125%,98.4%,94.8%,84.4%,84.1%
COc1ccc2[nH]cc(-c3cc(N)n4nc(-c5cn(C)c6ccccc56)cc4n3)c2c1,,-19.3% (active),-66.4% (active),-1.01% (active),-71% (active),-75.9% (active),-75.6% (active),-87.6% (active),-84.7% (active),-64.7% (active),4.69% (active),-75.5% (active),-44.8% (active),-83.9% (active),-11.7% (active),-81% (active),-82% (active),-86.2% (active),-91.1% (active),-97.2% (active)
C#CCOc1cc(N(CC)CC)ccc1C(C(=O)NC(C)(C)C)N(C(=O)C1CCc2cc(F)ccc2O1)c1ccc(F)c(Cl)c1 (stereo unspecified),,62.8%,77.5%,53.2%,48.2%,60.5%,65.9%,58.7%,63.1%,78.9%,35.7%,81.7%,55.5%,59.3%,49.8%,72.8%,77.9%,58.2%,,89.5%
C#CCOc1cc(N(CC)CC)ccc1C(C(=O)NC(C)(C)C)N(C(=O)C1CCc2cc(F)ccc2O1)c1ccc(F)cc1 (stereo unspecified),,43.5%,70.2%,36.7%,39.8%,43.1%,39.8%,52.8%,32.4%,65.3%,23.6%,65.6%,51%,57.3%,47.7%,41.5%,66.2%,40.3%,46.4%,70.6%
Cc1ccc(-c2nc(C#N)c(S(=O)(=O)N3CCN(S(=O)(=O)c4ccc(Cl)cc4)CC3)o2)cc1,,87.6%,63%,99.6%,94.6%,71.2%,94.3%,49.1%,124%,97.4%,56.9%,79.1%,90.9%,56.6%,75.8%,110%,70.5%,89.5%,,97.1%
C#CCOc1ccc(/C=N/Nc2nc(-c3cc4cc(OC)ccc4oc3=O)cs2)cc1OC,,14.2%,71.9%,8.62% (active),-0.0146% (active),42%,10%,74.2%,63.6%,31.5%,34.7%,2.64% (active),44%,-88.8% (active),57.2%,41.2%,28.2%,54.7%,42.2%,72.2%
O=C(CSc1nc2ccccc2c(=O)[nH]1)NCCN1CCCCC1,,95.7%,106%,104%,101%,90.6%,100%,102%,99%,106%,98.9%,97.3%,100%,115%,92.9%,103%,91%,97.3%,94.4%,94.8%
